# Assay outcomes deposited in PubChem BioAssay by several laboratories.
# Sampled rows, rich in hits. Any-hit rate of the full collection: about 1.7%.
# SUMO1-SIM PPI: SUMO1-SIM interaction modulation. P63165. SUMO1 binding to a labelled peptide, TR-FRET, 1 h. inhibition, % at 20 µM. 0.33% of 360,000 active. AID 602429; in the data active = inhibition above about 37%
# Neddylation inh: inhibitors of human cullin neddylation; 0.58% of 360,000 active; P61081+Q13564; TR-FRET cullin neddylation, biochemical; inhibition, % at 25 µM; AID 651699; in the data active = inhibition above about 36%
# Target sequence (P61081 whole entry, looked up): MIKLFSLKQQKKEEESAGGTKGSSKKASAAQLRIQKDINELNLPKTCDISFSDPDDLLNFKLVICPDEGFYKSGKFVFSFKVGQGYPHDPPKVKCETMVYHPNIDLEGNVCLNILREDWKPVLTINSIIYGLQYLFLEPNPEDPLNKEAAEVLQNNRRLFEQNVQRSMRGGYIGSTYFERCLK
# Target sequence (Q13564 whole entry, looked up): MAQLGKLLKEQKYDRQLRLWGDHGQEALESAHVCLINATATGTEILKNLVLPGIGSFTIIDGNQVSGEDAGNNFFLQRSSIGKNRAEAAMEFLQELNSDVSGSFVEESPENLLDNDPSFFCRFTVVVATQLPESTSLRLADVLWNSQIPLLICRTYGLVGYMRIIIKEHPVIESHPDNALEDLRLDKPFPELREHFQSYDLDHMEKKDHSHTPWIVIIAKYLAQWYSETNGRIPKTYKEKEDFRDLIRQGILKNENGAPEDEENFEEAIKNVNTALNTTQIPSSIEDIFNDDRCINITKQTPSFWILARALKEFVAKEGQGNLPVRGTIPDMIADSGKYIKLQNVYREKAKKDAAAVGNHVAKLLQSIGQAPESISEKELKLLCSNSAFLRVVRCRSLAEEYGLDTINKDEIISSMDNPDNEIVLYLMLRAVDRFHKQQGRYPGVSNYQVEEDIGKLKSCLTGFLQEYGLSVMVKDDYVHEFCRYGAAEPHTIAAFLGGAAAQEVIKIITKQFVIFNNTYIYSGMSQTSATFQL
# Rin1-Abl PPI inh: blocks binding of human Rin1 to Abl. 0.4% of 360,000 active. TR-FRET Rin1/Abl binding, biochemical. inhibition, % at 7.35 µM. AID 588664; in the data active = inhibition above about 5%, passing the limit was not always enough
# ATG4B inhibitor: inhibitors of human ATG4B cysteine protease; Q9Y4P1; ATG4B cleavage of LC3-PLA2, NBD-HPC fluorescence, 1 h; AID 504462; 0.51% of 340,000 active; inhibition, % at 8.33 µM; in the data active = inhibition above about 40%
# Rin1-Abl confirm: confirmation of inhibitors of human Rin1-Abl interaction; inhibition, % at 7.35 µM; shares compounds with Rin1-Abl PPI inh; TR-FRET Rin1-Abl binding, purified proteins; AID 602124; 49% of 1,300 active
# GFP quench: quenches GFP fluorescence, counter-screen for Rin1-Abl inhibitors. shares compounds with Rin1-Abl PPI inh. inhibitors/quenchers counterscreen. inhibition, % at 6.75 µM. 8.5% of 1,300 active. AID 602125;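 also: ABL1-eGFP fusion protein alone without its partner RIN1-SBP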
# GFP quench DR: GFP fluorescence interference dose response. IC50, µM. AID 602182. 230 tested, under 10 active. GFP fluorescence interference/quenching counterscreen. shares compounds with Rin1-Abl PPI inh; call rule not given here;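 also: ABL1-eGFP fusion protein alone without its RIN1 binding partner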
# Hits are given with their value; . = inactive; / = no result given. Rule as the data show it, unless noted: active = inhibition above about 6.5%; inactive = the rest.
SMILES,SUMO1-SIM PPI,Neddylation inh,Rin1-Abl PPI inh,ATG4B inhibitor,Rin1-Abl confirm,GFP quench,others
Nc1cccc2nsnc12,.,.,.,.,/,/,
CCOC(=O)C1CCCN(c2nc(C)nc3c2oc2ccccc23)C1 (centres undefined),.,.,.,.,/,/,
Nc1cc2nsnc2cc1Br,80,.,10,65,26,9.5,
O=C(NCCC1=CCCCC1)c1c(O)nc2ccccn2c1=O,.,.,.,.,/,/,
CC(=O)NC(c1ccco1)c1cc(Cl)c2cccnc2c1O (centres undefined),.,.,11,/,11,.,
O=C(Nc1cc(N2CCOCC2)ncn1)NC1(C(F)(F)F)Oc2ccccc2O1,.,.,9.8,.,.,.,
C[C@@H]1CN(Cc2nnnn2CC(=O)NCCCn2cccn2)C[C@H](C)O1,.,.,.,/,/,/,
C/C(=N/NC(=O)c1cc(O)c(O)c(O)c1)c1ccc([N+](=O)[O-])cc1,.,.,40.8,.,45.9,20.6,
CCC(C)(C)n1nnnc1C(c1cccs1)N1CCc2ccccc21 (centres undefined),.,.,.,.,/,/,
CC(=O)c1sc(NC(=O)c2ccc(Br)o2)nc1C,.,.,12,.,.,.,
Cc1cccc(N=Nc2ccc(O)c3ncccc23)c1,.,.,6.9,.,6.5,.,
CCN(CC)S(=O)(=O)c1cccc(C(=O)N/N=C/c2ccc(O)c(O)c2O)c1,.,.,17.9,.,15.3,11.1,
CCC(=O)NC(c1ccco1)c1cc(Cl)c2cccnc2c1O (centres undefined),.,.,.,.,/,/,
O=C(CCSc1nnc(-c2ccc(O)cc2)o1)N1CCOCC1,.,.,15,.,16,.,
CN(C)C(=O)c1ccc2c3c(cccc13)CC2,.,.,.,.,/,/,
O=C(NC1CCCc2ccccc21)C1CCCN(S(=O)(=O)c2cnc[nH]2)C1 (centres undefined),.,.,7.3,.,.,.,
CC(=O)Oc1ccc(/C=C2/C(=O)N(c3ccccc3)N=C2C)cc1,.,.,10.8,.,.,.,
COc1cccc(C(NC(C)=O)c2ccc3cccnc3c2O)c1 (centres undefined),.,.,6.7,.,9.6,.,
CC(=O)Nc1cc(-c2cccc(C(=O)NCCO)c2)cn2c(-c3cccc(C(F)(F)F)c3)cnc12,.,.,.,/,/,/,
CCSCCOC(=O)C1=C(C)NC2=C(C(=O)CCC2)C1c1coc2ccccc2c1=O (centres undefined),.,.,19.8,.,29.8,.,GFP quench DR=.
CCOC(=O)C1(Cc2ccc(OC)cc2)CCN(C(=O)CN2CCCCC2=O)CC1,.,.,9.9,.,.,.,
CCc1ccc(NC(=O)c2cc(S(=O)(=O)N3CCCC3)ccc2F)cc1,.,.,.,/,/,/,
Cc1cc(C)c(C(=O)COC(=O)c2cccc(S(=O)(=O)NCc3ccccc3)c2)cc1C,.,.,.,.,/,/,
Cc1cccc(NC(=S)NCC(C)CSc2ccc(Cl)cc2)c1 (centres undefined),.,.,.,.,/,/,
C[C@H](CO)N1C[C@H](C)[C@@H](CN(C)Cc2ccccn2)Oc2ncc(-c3ccccc3)cc2C1=O,.,.,.,/,/,/,
SMILES,SUMO1-SIM PPI,Neddylation inh,Rin1-Abl PPI inh,ATG4B inhibitor,Rin1-Abl confirm,GFP quench,others
CCCCNC(=O)C1(C)CCN1C(=O)c1ccc2c(c1)C(C)(C)CCC2(C)C (centres undefined),.,.,.,/,/,/,
CC(=O)c1cccc(OCc2cc(C(=O)N3CCC(N4CCCCC4)CC3)no2)c1,.,.,9.9,.,.,.,
CC1CCCN(C(=O)CSc2nnc(-c3ccc(O)cc3)o2)C1 (centres undefined),.,.,.,.,/,/,
COc1ccc(NC(=O)c2ccco2)cn1,.,.,.,.,/,/,
COC(=O)Nc1csc2c1NC(=O)CCCC2,.,.,43,.,44,.,GFP quench DR=.
Cc1cc(S(=O)(=O)Nc2ccc(C(=O)NC3CC3)cc2)ccc1F,.,.,.,/,/,/,
N=c1c(C(=O)NCCN2CCOCC2)cc2c(=O)n3ccccc3nc2n1CCc1ccccc1,.,/,.,.,/,/,
O=C(O)c1ccc(COc2ccccc2Cl)cc1,.,.,5.0,.,.,.,
O=C(NCCN1CCNC1=O)c1ccc2sc([C@@H]3O[C@H](CO)[C@H](O)[C@H](O)[C@H]3O)nc2c1,.,.,.,/,/,/,
CC[C@@H](NCCCn1ccc(NC(=O)OCc2ccccc2)nc1=O)c1ccccc1,.,.,8.4,/,8.8,.,
Cc1ccc(C)c(N=Nc2ccc(O)c3ncccc23)c1,.,.,.,.,/,/,
CCOc1ccc(NC(=O)Nc2ccc3c(c2)nc(C)n3C)cc1,.,.,5.7,.,11.1,.,
COc1ccc(C(C(=O)NC2CCCCC2)N(C(=O)c2snc(C(N)=O)c2N)c2ccc(OC)cc2OC)cc1 (centres undefined),.,/,18.3,.,14.8,.,
CC(C)c1ccc(OCC(=O)N2CCc3ccccc3C2)cc1,.,.,.,.,/,/,
CCN(C(=O)COC(=O)c1cc(Cl)ccc1OC)c1c(N)n(Cc2ccccc2)c(=O)[nH]c1=O,.,.,8.7,.,.,.,
CCOC(=O)CSc1nc2cc(C(=O)N3CCC(C(N)=O)CC3)ccc2c(=O)n1-c1ccccc1,.,.,9.0,.,.,.,
CCOC(=O)CN1C(=O)NC2NC(=O)NC21 (centres undefined),.,.,14,.,18,.,GFP quench DR=.
Cc1ccnc(NC(c2ccccc2O)c2oc(CO)cc(=O)c2O)c1 (centres undefined),.,.,27,.,9.8,.,
O=c1[nH]cnc(CN2CCCCC2)c1O,.,.,.,.,/,/,
C[C@@H](NCCCn1ccc(NC(=O)OCc2ccccc2)nc1=O)c1cccc2ccccc12,.,.,.,.,/,/,
COc1ccc(CN(C)C(=O)/C=C/[C@H]2O[C@@H](n3cc(C)c(=O)[nH]c3=O)C[C@@H]2O)cc1OC,.,.,.,/,/,/,
Cc1ccc(NC(=O)Cn2nc(C(F)(F)F)c3c2CCC3)cc1,.,.,5.0,.,.,.,
CCN=c1scc(-c2cccs2)n1/N=C/c1cc(OC)ccc1O,.,.,.,.,/,/,
COc1ccccc1NC(=O)c1csc2c1CCCC2,.,.,.,.,/,/,
CC(=O)OC1CC(n2ccc(NC(=O)c3ccccc3)nc2=O)OC1CO (centres undefined),.,.,.,.,/,/,
COc1ccc(N2C(=O)c3ccccc3NC(=O)C2C(=O)NCCc2ccccc2F)cc1 (centres undefined),.,.,/,/,/,/,
C=CCn1c(-c2ccc(OC)cc2)csc1=Nc1c(C)n(C)n(-c2ccccc2)c1=O,.,.,.,.,/,/,
COc1ccc(NC(=O)C2Cc3c(-c4ccc5c(c4)OCO5)ccnc3O2)cc1OC (centres undefined),.,/,.,/,/,/,
